Hits are enriched below; roughly 6% of the tested compounds scored in any of these assays.
Tau fibril FP = blocks human tau fibril formation measured by polarization. P10636. K18 P301L tau heparin fibrillization, Alexa594 FP, 6 h. Potency, µM (series often up to 57.7 µM), for inactives: at the top dose activity, negative = inhibition, hits mostly inhibitors. 280,000 tested, 0.39% active. AID 1468; further: nearly all actives have a fitted effect of over 55% in size
Target sequence (P10636 561-689 P618L limits assumed): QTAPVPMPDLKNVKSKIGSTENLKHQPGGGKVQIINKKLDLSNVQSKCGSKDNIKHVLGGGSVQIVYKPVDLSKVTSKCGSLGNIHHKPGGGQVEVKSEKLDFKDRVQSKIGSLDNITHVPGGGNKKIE
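Human K18 P301L fragment (15 uM unlabeled plus 0.24 uM Alexa 594-labeled) in 100 mM sodium acetate pH 7 with compound, aggregation induced by 20 uM heparin for 6 hr at 37 C. ThT (30 uM) added for 1 hr, then Alexa 594 FP read.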
Tau fibril ThT = inhibitors of human tau fibril formation, thioflavin T binding; Potency, µM (highest dose often 57.4 µM), without a hit: top-dose activity, negative = inhibition, usual class: inhibitors; 270,000 tested, 2.1% active; recombinant tau K18 P301L, heparin-induced fibrillization, ThT fluorescence; AID 1460; P10636; further: nearly all actives have a fitted effect of over 55% in size
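Using a mix of unlabeled (15 uM) and Alexa 594-labeled (0.24 uM) tau K18 P301L, heparin-triggered fibrillization over 6 hr at 37 C was scored by ThT fluorescence.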
Tau fluor cs = counter-screen for tau fibril formation inhibitors. tau K18 P301L (four-repeat tau fragment) Alexa594 fluorescence, heparin fibrillization. Potency, µM (highest dose often 57.7 µM), for the others: at the highest dose activity change, negative = decrease. 280,000 tested, 0.93% active. AID 1463; further: nearly all actives have a fitted effect of over 55% in size
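Human K18 P301L tau (15 uM unlabeled plus 0.24 uM Alexa 594-labeled, final) in 100 mM sodium acetate pH 7 was mixed with compound and 20 uM heparin and incubated 6 hr at 37 C.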
VDR inh = vitamin D3 receptor (human) inhibition; VDR-SRC2-3 peptide fluorescence polarization, 2 h; 400,000 tested, 0.93% active; P11473; Potency, µM, for the others: max response, negative = inhibition, most hits filed as inhibitors
Target sequence (P11473 whole entry, looked up): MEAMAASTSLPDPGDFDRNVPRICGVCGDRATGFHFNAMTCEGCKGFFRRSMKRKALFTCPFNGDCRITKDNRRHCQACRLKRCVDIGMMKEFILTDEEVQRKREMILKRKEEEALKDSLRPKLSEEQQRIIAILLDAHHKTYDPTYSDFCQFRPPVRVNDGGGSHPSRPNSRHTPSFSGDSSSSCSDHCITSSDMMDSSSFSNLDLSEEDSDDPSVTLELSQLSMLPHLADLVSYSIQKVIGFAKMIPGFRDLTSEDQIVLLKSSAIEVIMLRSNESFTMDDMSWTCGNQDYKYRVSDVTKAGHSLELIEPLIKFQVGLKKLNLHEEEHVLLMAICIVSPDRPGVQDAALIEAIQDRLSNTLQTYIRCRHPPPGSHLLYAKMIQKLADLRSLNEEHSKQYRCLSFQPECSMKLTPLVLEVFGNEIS
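After 23 nl compound addition and a short centrifugation, plates sat for 2 hours at ambient temperature; polarization of fluorescence then indicated loss of VDR binding to peptide SRC2-3.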
PLK1 PBD block = inhibitors of human PLK1 polo-box domain binding; 360,000 tested, 2.8% active; Plk1 PBD binding of FITC phosphopeptide, fluorescence polarization; Potency, µM, without a hit: max response, negative = inhibition, most hits filed as inhibitors; P53350; AID 720504; further: series mostly up to about 57 µM; nearly all actives have a fitted effect of over 65% in size
Sfp PPTase inh = blocks B. subtilis Sfp PPTase activity | Biochemical Sfp PPTase activity, qHTS | Potency, µM, inactives show largest response in the series, negative = inhibition, usual class: inhibitors | Q9F4F7 | 310,000 tested, 3.5% active;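 further: the enzyme is Sfp with the accession as filed and its product quenches rhodamine fluorescence; 0% = enzyme reaction without inhibitor and -100% = no enzyme wells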
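Reaction rates are the 30-min fluorescence difference (ex 525, em 598 nm) in wells containing 15 nM Sfp, 5 uM rhodamine-CoA and 12.5 uM BHQ-2-YbbR at pH 7.6 with 10 mM MgCl2.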
* marks the source's active call; other numbers are inactive results; ? = inconclusive; · = not tested or not shown; [ ] = another dose, or the depositor's remark. The call rests on the fitted dose curve; in most records, active means well fitted curve in the direction sought with a large enough effect; inconclusive means small, poorly fitted or top-dose-only effect, or another doubt; inactive means no such curve, though single readings can be large; an effect the other way counts as inactive or inconclusive. Unless noted, on the % scale 0 is the no-effect control and ±100 the full control effect; potency means the concentration at half of the fitted maximal effect.

SMILES | Tau fibril FP | Tau fibril ThT | Tau fluor cs | VDR inh | PLK1 PBD block | Sfp PPTase inh
COc1cc(CNc2ccc(N3CCCC3)cc2)ccc1OCc1ccccc1F | 1.4% | 3.9% | 6.0% | 79.4µM* | -14.8% | -16.0%
Clc1ccccc1OCCN1CCCCC1 | -3.9% | -9.4% | -5.8% | -16.5% | -5.9% | -22.1%
CC(=O)c1ccc(-c2nc3ccccc3n2C)o1 | 10.7% | ? | 0.9% | 7.2% | -6.6% | 39.8µM*
CC(=O)Nc1sc2c(c1C(c1ccccn1)N1CCCC1)CCCC2 (stereo not given) | -12.1% | -9.1% | -4.5% | -16.7% | -18.8% | 44.7µM*
CC(C)(C)N(CC#CCC(O)(c1ccccc1)c1ccccc1)CCO | -7.2% | -12.5% | -4.8% | -19.2% | -1.8% | 39.8µM*
C#CCOCCOCCOCCNc1nc(N2CCN(C(=O)[C@H](CCC(=O)O)n3cc(C(N)CO)nn3)CC2)nc(N2CCN(C(=O)[C@H](CCC(=O)O)n3cc(C(N)CO)nn3)CC2)n1 (stereo not given in full) | 3.6% | 2.0% | 6.5% | · | · | -23.5%
O=C(/C=C/c1cn(CC(O)CN2CCCCCC2)c2ccccc12)c1ccc(Br)cc1 (stereo not given) | -12.2% | 22.4µM* | ? | 18.8% | · | ·
CC(=O)N[C@H]1[C@H](OC2CCCCC2)O[C@H](COC(C)=O)[C@@H](OC(C)=O)[C@@H]1OC(C)=O | · | · | · | 19.5% | -10.6% | 6.0%
Cc1cc2nc(/C(C#N)=C/c3ccncc3)[nH]c2cc1C | 8.4% | ? | ? | 22.4µM* | 26.7µM* | -0.3%
COc1cccc(NC(=O)CSc2nnc3[nH]c(=O)cc(-c4ccccc4)n23)c1 | 0.6% | ? | -26.0% | 1.6% | · | ·
COC(=O)c1ccc(Nc2nc(-c3ccc(C)cc3)nc3ccccc23)cc1 | 3.55µM* | -16.7% | ? | -17.3% | · | ·
CCOC(=O)c1c2c(n(Cc3ccccc3)c1C)C(=O)C(=O)c1ccccc1-2 | · | · | · | 50.1µM* | -6.6% | ·
O=C(CC(Nc1ccc(F)cc1)C(=O)OCC(=O)c1cccs1)c1ccccc1 (stereo not given) | 7.0% | ? | -21.5% | -17.0% | -9.1% | 35.5µM*
COc1cccc(C(=O)CSc2nccn2C)c1 | · | · | · | -8.1% | -6.0% | 56.2µM*
CCCC12CN3CC(CCC)(CN(C1)C3c1c(C)[nH]c(=O)[nH]c1=O)C2=O (stereo not given) | -0.1% | -4.1% | -5.5% | 7.6% | · | ·
C/C(=N\Nc1ccc([N+](=O)[O-])cc1[N+](=O)[O-])c1cc2c(ccc3ccccc32)oc1=O | -9.3% | ? | -7.9% | · | · | -13.2%
COc1ccc(NC(=S)NCc2ccc(S(N)(=O)=O)cc2)c(OC)c1 | 2.9% | -5.2% | -7.7% | -13.5% | ? | 31.6µM*
COc1ccccc1C(=O)Nc1ccc2oc(-c3cccc4c(Br)cccc34)nc2c1 | · | · | · | -16.1% | · | ·
COCC(=O)N1CCC[C@@]2(CCN(C(=O)Nc3ccc(OC)cc3)C2)C1 | · | · | · | 7.9% | · | 20.4%
COC(=O)Cc1[nH]n(-c2nc3ccccc3s2)c(=O)c1C(C)=Nc1ccc(C)cc1 | 3.0% | ? | -3.7% | 0.6% | 1.0% | 56.2µM*
COc1cccc(CC(=O)Nc2ccc(S(=O)(=O)Nc3nc(C)cc(C)n3)cc2)c1 | -0.5% | -1.2% | -4.0% | ? | 13.4µM* | 4.7%
O=C(COc1ccccc1)Nc1nnc2n1CCS2 | 9.4% | -5.1% | -6.2% | 9.7% | · | ·
Cc1ccc(N2CC(C(=O)Nc3cccc(S(=O)(=O)N4CCOCC4)c3)CC2=O)cc1 (stereo not given) | · | · | · | · | -0.9% | ·
Nc1ccc(-c2cc(-c3cccc(N)c3)nc(-c3ccccc3)n2)cc1 | 0.5% | ? | 3.55µM*[quencher] | -9.2% | -2.4% | -3.4%
COc1ccc(OC)c(/C=N/NC(=O)c2cc[n+](CC(=O)c3ccccc3)cc2)c1 | -7.1% | 11.2µM* | ? | 9.3% | -6.6% | 2.9%
SMILES | Tau fibril FP | Tau fibril ThT | Tau fluor cs | VDR inh | PLK1 PBD block | Sfp PPTase inh
COc1cc(C(=O)NC(=S)Nc2ccc(N3CCCC3)cc2)cc(OC)c1OC | -0.2% | ? | ? | -19.7% | -3.6% | ?
C/C(=N\NC(=O)CN(c1ccccc1Br)S(C)(=O)=O)c1cccs1 | -7.1% | 5.6% | -4.6% | 3.9% | 26.7µM* | 12.0%
CSc1nc(S(=O)(=O)c2ccc(C)cc2)c(N2CCOCC2)s1 | · | · | · | · | -22.2% | ·
Nc1ccc2nc(-c3ccc(Cl)cc3)[nH]c2c1 | 6.9% | 14.1µM* | 25.1µM*[quencher] | 1.5% | 0.4% | -19.4%
Cc1cccnc1NC(=S)NC(=O)c1cccs1 | -4.2% | -13.3% | -11.9% | 7.9% | -1.2% | 79.4µM*
Cc1ccc2nc(-c3ccccn3)cc(C(=O)NC3CCN(C)CC3)c2c1 | 3.1% | -7.0% | 1.6% | · | · | 15.4%
CCN1/C(=C2\C(=O)N(C)C(=S)N2c2ccccc2)C=Cc2ccccc21 | 5.2% | ? | -20.2% | 9.2% | -19.6% | 89.1µM*
Cc1ccc(/C=C/C(=O)c2ccc([N+](=O)[O-])o2)cc1 | · | · | · | 5.62µM* | -27.9% | ·
COc1ccc(OC)c(/C=N/N=C2\SCC(=O)N2Cc2ccco2)c1 | ? | -4.4% | ? | 0.8% | -0.3% | 56.2µM*
CCc1nc(N)nc(N)c1-c1ccc(N(C)Cc2ccccc2)c([N+](=O)[O-])c1 | · | · | · | -15.2% | 1.2% | ·
N#CC1=C(S)N(c2ccccc2)C(c2cccs2)NC1=O (stereo not given) | ? | ? | -11.4% | ? | ? | 10µM*
CO[C@@H]1CN(C)C(=O)c2cc(NS(=O)(=O)c3ccc(C)cc3)ccc2OC[C@H](C)N(Cc2nccs2)C[C@H]1C | · | · | · | · | -11.2% | ·
COc1ccc(Cc2nnc(NC(=O)C3CCCO3)s2)cc1 (stereo not given) | -2.1% | 9.6% | -0.5% | -13.2% | 1.2% | -8.9%
CCN(CC)C1CC(=O)N(c2cccc(C)c2)C1=O (stereo not given) | 0.3% | ? | -5.5% | · | · | -17.6%
COc1ccc(C)cc1NC(=O)c1cc2c(=O)n3cccc(C)c3nc2s1 | 3.7% | -6.4% | -6.5% | 1.0% | · | ·
S=C(Nc1ccc2nccnc2c1)N1CCOCC1 | ? | 25.1µM* | -27.9% | -16.5% | -10.7% | 35.5µM*
CC(=O)c1cccc(NC(=O)C2C3C=CC(C3)C2C(=O)O)c1 (stereo not given) | 6.0% | -4.7% | -4.3% | -17.2% | 0.8% | -25.8%
COc1ccc(CCN2CC(C(=O)NCc3nc(C)c(C)s3)CCC2=O)cc1 (stereo not given) | · | · | · | 10.2% | -23.0% | -3.2%
COc1ccc2nc(NC(=O)c3nc(S(=O)(=O)Cc4ccccc4)ncc3Cl)sc2c1 | -7.7% | 8.91µM* | ? | 2.1% | · | ·

Bioassay records from PubChem.
